Source: PubChem BioAssay
MBD2 DNA inh: inhibitors of human MBD2 binding to methylated oligonucleotide. Q9UBB5. TR-FRET. inhibition, % at 4.4 µM. actives 0.31% (n = 370,000). AID 686964; in the data active means inhibition above about 13%
LEDGF integ inh: blocks HIV-1 LEDGF/p75-dependent DNA integration; TR-FRET IN-LEDGF/p75 DNA integration, Eu/Cy5; inhibition, % at 3.7 µM; actives 0.64% (n = 370,000);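 active means inhibition above the screen-wide mean plus 3 SD, cut at about 13% in these data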;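 further: signal is the Cy5 over europium emission ratio at 671 and 618 nm; 0% = plate median of compound wells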
UHRF1 binding: human UHRF1 methylated DNA binding inhibitors. Q96T88. UHRF1 binding to methylated oligo, TR-FRET. inhibition, % at 4.4 µM. actives 0.75% (n = 370,000). AID 687016;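 further: UHRF1 SRA domain binding a hemimethylated CpG hairpin DNA probe; 0% = median of test compound wells and 100% = reference inhibitor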
Target sequence (Q96T88 whole entry, looked up, the tested form may be a part): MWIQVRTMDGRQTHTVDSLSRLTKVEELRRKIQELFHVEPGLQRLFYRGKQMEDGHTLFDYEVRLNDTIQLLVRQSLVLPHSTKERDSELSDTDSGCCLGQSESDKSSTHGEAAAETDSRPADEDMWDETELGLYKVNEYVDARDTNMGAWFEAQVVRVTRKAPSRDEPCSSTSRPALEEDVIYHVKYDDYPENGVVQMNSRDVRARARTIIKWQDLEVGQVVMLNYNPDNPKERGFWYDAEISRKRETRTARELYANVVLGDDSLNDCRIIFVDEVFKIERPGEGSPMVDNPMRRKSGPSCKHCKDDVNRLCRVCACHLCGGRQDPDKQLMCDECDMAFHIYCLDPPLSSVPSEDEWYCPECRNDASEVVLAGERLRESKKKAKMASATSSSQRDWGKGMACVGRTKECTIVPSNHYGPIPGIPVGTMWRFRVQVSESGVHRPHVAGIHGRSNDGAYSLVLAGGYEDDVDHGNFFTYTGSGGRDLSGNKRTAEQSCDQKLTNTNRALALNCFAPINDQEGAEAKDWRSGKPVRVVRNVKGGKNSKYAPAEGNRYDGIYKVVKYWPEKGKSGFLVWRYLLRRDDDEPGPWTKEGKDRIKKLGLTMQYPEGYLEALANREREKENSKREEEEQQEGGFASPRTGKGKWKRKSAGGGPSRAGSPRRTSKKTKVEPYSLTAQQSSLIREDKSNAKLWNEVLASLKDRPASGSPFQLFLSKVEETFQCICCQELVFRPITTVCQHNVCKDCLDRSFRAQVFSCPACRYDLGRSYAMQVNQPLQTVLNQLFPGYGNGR
PG9 Ab binder: small molecules binding HIV-1 gp120 antibody PG9; TR-FRET gp120-PG9 antibody binding; inhibition, % at 6.7 µM; actives 0.43% (n = 360,000); AID 624416; in the data active means inhibition above about 8.5%
rCAG binder: r(CAG) repeat RNA binding. inhibition, % at 3 µM. actives 1.3% (n = 370,000). AID 651821. TO-PRO-1 dye displacement fluorescence;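 active means inhibition above the plate cutoff, the mean of all test compounds on that plate plus 3 SD, cut at about 35% in these data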;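 further: 0% = DMSO alone and 100% = 100 µM mitoxantrone as full dye displacement; higher means more dye released from RNA so lower well fluorescence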
DNMT1 inh: blocks human DNA methyltransferase DNMT1; P26358; DNMT1 molecular beacon, Hinp1I cleavage, fluorescence; AID 588458; inhibition (reported as % activation of signal), % at 10 µM; actives 0.83% (n = 360,000); in the data active means inhibition above about 50%
rCAG bind conf: r(CAG) RNA repeat binding, confirmation; shares compounds with rCAG binder; TO-PRO-1 dye displacement fluorescence; inhibition, % at 3 µM; actives 70% (n = 4,300); AID 652065;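 active means inhibition above a per-plate cutoff, the mean inhibition of sample wells plus 3 SD, cut at about 35% in these data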;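 further: loss of TO-PRO-1 fluorescence as compound displaces dye from 1x1 AA loop RNA; 0% = DMSO only wells and 100% = 100 µM mitoxantrone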
dCAG dye counter: disrupts DNA CAG TO-PRO-1 complex, flagging rCAG hits | actives 94% (n = 4,300) | inhibition, % at 3 µM | shares compounds with rCAG binder | d(CAG) DNA oligo TO-PRO-1 dye displacement, fluorescence;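 active means inhibition above its plate's cutoff, the mean test-well inhibition plus 3 SD, cut at about 4.8% in these data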;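 further: 0% = DNA dye mix with DMSO and 100% = 100 µM mitoxantrone; hits displace the dye from DNA and so lower well fluorescence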
UHRF1 DNA bind: counter-screen for MBD2 inhibitors: human UHRF1 methylated DNA binding inhibitors; inhibition, % at 4.4 µM; shares compounds with MBD2 DNA inh; UHRF1 binding to methylated oligonucleotide, TR-FRET; actives 25% (n = 1,000);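 further: UHRF1 SRA domain binding a labeled hemimethylated CpG hairpin DNA; 0% = vehicle only and 100% = reference inhibitor with vehicle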
MBD2 DBD conf: MBD2-DBD methyl-DNA binding inhibition, TR-FRET confirmation; inhibition, % at 4.4 µM; TR-FRET MBD2-DBD binding to methylated oligonucleotide; shares compounds with MBD2 DNA inh; actives 26% (n = 1,000); in the data active means inhibition above about 14%
IN multimer up: counter-screen for LEDGF/p75 integration inhibitors: HIV-1 integrase multimerization activators | activation, % at 7.7 µM | AID 1053131 | TR-FRET HIV-1 integrase multimerization, biochemical | shares compounds with LEDGF integ inh | actives 17% (n = 2,000); in the data active means activation above about 8.9%
TRFRET interf: counter-screen for LEDGF/p75 integration inhibitors: TR-FRET optical interference. shares compounds with LEDGF integ inh. TR-FRET optical interference counterscreen, HIV-1 IN multimerization. inhibition, % at 7.7 µM. 2,000 tested, under 10 active;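 active means inhibition above the mean over all tested compounds plus 3 SD, which no compound reached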;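 further: 0% = integrase with antibodies and DMSO and 100% = antibodies without integrase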
IN-LEDGF confirm: confirmation of HIV-1 LEDGF/p75-dependent integration inhibitors. shares compounds with LEDGF integ inh. inhibition, % at 3.7 µM. TR-FRET LEDGF/p75-dependent HIV-1 integration, biochemical. AID 1053136. actives 36% (n = 2,000); in the data active means inhibition above about 14%
Numbers without * were called inactive; nt = no result shown; ! = not confirmed by another sample. Shown are actives, neighbours in structure and some others; about 3.5% of the full set was active somewhere. Unless noted, no stated cut-off is given here; in the data, active means inhibition above about 21%; inactive means the rest.

SMILES	MBD2 DNA inh	LEDGF integ inh	UHRF1 binding	PG9 Ab binder	rCAG binder	DNMT1 inh	rCAG bind conf	dCAG dye counter	IN multimer up	TRFRET interf	IN-LEDGF confirm	others
O=C(O)Cc1ccc(N2N=C(c3ccccc3)CC2=O)cc1	9	26*	18	-3	68*	-11	22	6.0*	1	-5	10
O=S(=O)(Nc1cc2nc3ccccc3nc2n1Cc1ccccc1)c1ccc(Cl)cc1	16*	24*	16	-3	15	89*	nt	nt	1	-3	73*	UHRF1 DNA bind=1;MBD2 DBD conf=18*
N#C/C(=C\c1ccc(O)c(O)c1)C(=O)Nc1cccc2ncccc12	21*	49*	28*	-6	27	16	nt	nt	72*	-256	85*	UHRF1 DNA bind=13;MBD2 DBD conf=11
Clc1ccc(CNc2ncccn2)cc1	3	-5	4	-1	-1	1	nt	nt	nt	nt	nt
CCc1nc2ccc(C(=O)Nc3cc(-c4ccccc4)ccc3OC)cn2c1N(CCN(C)C)CC1CC1	3	-2	1	0	2	-1	nt	nt	nt	nt	nt
CCCC#Cc1ccc(CC[C@H]2O[C@H]3CC[C@H](CO)O[C@H]3C[C@H]2NC(=O)CN2CCOCC2)cc1	4	6	6	nt	-2	nt	nt	nt	nt	nt	nt
Cc1ccc(O)c(N=Cc2cc(Cc3ccccc3)cc([N+](=O)[O-])c2O)c1	-16	19*	-6	-5	46*	-5	27	16*	3	-15	46*
CC(=O)C1CCC2C3CCC4=CC(=O)C=CC4(C)C3C(=O)CC12C (configuration not stated)	5	-2	7	3	-1	0	nt	nt	nt	nt	nt
O=C1C=CC(=O)c2c(O)c(N3CCN(CCOCCO)CC3)c(Br)c(O)c21	10	50*	40*	3	53*	98*	68*	36*	99*	-352	83*
CC(C)C[C@H]1COc2cccc(N3CCSCC3)c2S(=O)(=O)N1C	1	4	5	nt	1	nt	nt	nt	nt	nt	nt
COc1ccc(S(=O)(=O)N2CCN(CC(O)COc3ccc(CC#N)cc3)CC2)cc1OC (configuration not stated)	4	-6	2	-1	5	-1	nt	nt	nt	nt	nt
CC1=NN(c2ccccc2)C(=O)C1	18*	31*	18	-2	3	-8	nt	nt	1	-4	1	UHRF1 DNA bind=6;MBD2 DBD conf=1
O=C1c2c(O)ccc(O)c2C(=O)c2c(NCCNCCO)ccc(NCCNCCO)c21	110*	49*	96*	-50	54*!	-269	nt	nt	24*	-85	38*!	UHRF1 DNA bind=94*;MBD2 DBD conf=106*
CC(C)[C@H](NS(=O)(=O)c1cccc(Cl)c1)C(=O)OCC(=O)NC(=O)CN1CCCC1=O	nt	nt	nt	nt	nt	38	nt	nt	nt	nt	nt
O=C(O)CSc1cc(NS(=O)(=O)c2ccc(Br)cc2)c2ccccc2c1O	-9	25*	-6	-2	39*	23	57*	23*	1	-2	51*
O=C(O)c1ccc(Cl)c(S(=O)(=O)Nc2ccc(S(=O)(=O)N3CCCC3)cc2)c1	6	-1	1	-2	5	1	nt	nt	nt	nt	nt
S=C(NC1CC1)SCc1ccco1	24*	35*	54*	0	28	3	nt	nt	0	0	2	UHRF1 DNA bind=8;MBD2 DBD conf=2
N=C1S/C(=C\c2ccco2)C(=O)N1c1ccc2c(c1)OCO2	-1	15*	2	-4	38*	9	26	12*	4	-21	18*
COC(=O)C1=C(O)/C(=C\c2ccc(CNS(=O)(=O)c3ccc(Cl)cc3)o2)N=C1C	0	53*	13	-6	37*	25	42*	15*	5	-23	14*
O=C(CSc1nnc(SCc2ccccc2)s1)N/N=C/C=C/c1ccccc1[N+](=O)[O-]	6	1	0	1	6	-2	nt	nt	nt	nt	nt
Cc1cc(C)cc(N(CC(=O)NC2CCC(C)CC2)S(=O)(=O)c2cccs2)c1 (configuration not stated)	-1	-3	1	nt	3	nt	nt	nt	nt	nt	nt
O=C(O)C(c1ccccc1)N1C(=O)/C(=C\c2ccc(O)c(O)c2)SC1=S (configuration not stated)	-2	23*	1	-8	42*	9	53*	22*	8	-41	51*
Cc1cccc(S(=O)Cc2ccc(C(=O)NC3CCN(Cc4ccccc4)CC3)o2)c1 (configuration not stated)	5	-3	1	-1	-6	1	nt	nt	nt	nt	nt
O=C(Cn1cc(COc2ccc(-n3cccc3)cc2)nn1)NS(=O)(=O)c1ccccc1C(F)(F)F	1	27*	7	0	64*	2	65*	18*	1	-5	-14
Cc1csc(NC(=O)CSc2sc3c(O)cc(=O)[nH]c3c2C#N)n1	52*	38*	79*	3	75*	43	37*	14*	41*	-144	20*	UHRF1 DNA bind=11;MBD2 DBD conf=7
O=C1CCC2(CCCC2)c2ccccc21	-6	-1	0	-1	-1	5	nt	nt	nt	nt	nt
COc1ccc(CN2c3c(Br)cccc3C(=O)CS2(=O)=O)cc1	nt	nt	nt	nt	nt	-17	nt	nt	nt	nt	nt
